The full list was thinned out, with hits kept by preference.
NS1 inh: influenza NS1 inhibition. Potency, µM (series often up to 46.1 µM), inactives show at the top dose activity, positive = more growth. 270,000 compounds, 0.4% hits. AID 2326; calls by dose curve; further: potency means the concentration at half of the fitted maximal effect; actives are rising curves; nearly all actives have a fitted effect of over 50% in size
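Compounds were scored for reversing the slow growth caused by influenza A NS1 in S. cerevisiae, measured by optical density at 600 nm. Assay medium contained 2% galactose at pH 6.0; NS1-free yeast of the same strain were the positive control.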
Tb PYK inh: blocks Trypanosoma brucei pyruvate kinase. Q57TT1. 410,000 compounds, 0.12% hits. TbPYK enzyme, Kinase-Glo Plus ATP luminescence, 45 min. AID 624173. Potency, µM (doses to about 76.8 µM), for inactives: at the top dose activity, negative = inhibition, most hits filed as inhibitors; further: potency means the concentration at half of the fitted maximal effect; on the % scale 0 is the no-effect control and ±100 the full control effect; nearly all actives have a fitted effect of over 50% in size
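Assay buffer: 50 mM TEA pH 7.2, 100 mM KCl, 10 mM MgCl2, 0.05% BSA, 0.01% Tween-20. Pyruvate kinase from T. brucei plus substrate met compound, then ADP (130 uM final). Luminescence was read post 45 min RT.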
Shiga toxin inh: inhibitors of Shiga toxin in Vero cells. inhibition, % at 38.7 µM. Vero cells, Shiga toxin protein synthesis inhibition reporter. 290,000 compounds, 9.2% hits; in the data active means inhibition mostly above about 28%, no sharp cut-off; inactive means mostly below about 43%; further: 0% is about no effect
CHX counter: affects cycloheximide protein synthesis inhibition readout, counter-screen. cell reporter, cycloheximide protein synthesis inhibition counterscreen. max response, %. 300,000 compounds, 12% hits; in the data active means max response mostly above about 13%, no sharp cut-off; inactive means mostly below about 14%; further: read at 38.3 µM for the half of the compounds with a filed dose; 0% is about no effect
SARS PLP yeast: blocks SARS-CoV papain-like protease in a yeast assay | S. cerevisiae expressing SARS-CoV PLpro, growth rescue | 330,000 compounds, 0.19% hits | Potency, µM (series often up to 32.9 µM), without a hit: top-dose activity, positive = growth rescue, usual class: activators; calls by dose curve; further: potency means the concentration at half of the fitted maximal effect; 0% is about no effect; nearly all actives have a fitted effect of over 55% in size
LmPK inhibitor: inhibitors of Leishmania mexicana pyruvate kinase. 290,000 compounds, 0.37% hits. purified LmPK, Kinase-Glo ATP luminescence, 1 h. Q27686. AID 1721. Potency, µM (top dose mostly 57.5 µM), for the others: at the highest dose activity change, negative = inhibition, actives largely listed as inhibitors; further: potency means the concentration at half of the fitted maximal effect; on the % scale 0 is the no-effect control and ±100 the full control effect
Target sequence (Q27686 whole entry, looked up): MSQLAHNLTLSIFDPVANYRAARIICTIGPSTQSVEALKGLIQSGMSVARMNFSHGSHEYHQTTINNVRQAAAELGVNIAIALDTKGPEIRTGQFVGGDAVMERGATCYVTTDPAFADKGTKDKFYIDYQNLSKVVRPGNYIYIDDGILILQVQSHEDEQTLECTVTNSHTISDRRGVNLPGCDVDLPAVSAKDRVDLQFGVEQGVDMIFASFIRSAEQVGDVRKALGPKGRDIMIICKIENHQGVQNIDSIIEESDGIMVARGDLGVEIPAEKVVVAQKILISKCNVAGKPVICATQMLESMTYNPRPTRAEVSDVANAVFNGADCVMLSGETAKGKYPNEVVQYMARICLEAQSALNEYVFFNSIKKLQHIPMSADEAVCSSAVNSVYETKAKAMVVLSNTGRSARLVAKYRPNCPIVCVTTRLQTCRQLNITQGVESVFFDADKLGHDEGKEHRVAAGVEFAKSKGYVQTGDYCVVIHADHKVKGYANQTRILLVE
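0.1 nM LmPK, 0.5 mM PEP, 0.1 mM ADP; 50 mM imidazole pH 7.2, 7 mM MgCl2, 50 mM KCl; 1 h RT. Kinase-Glo luminescence readout, normalized to no-enzyme (full inhibition) and uninhibited wells.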
Starred values were filed as active, the others as inactive; ? = inconclusive; · = not tested or not shown; + = active, no number. Unless noted, the call rests on the fitted dose curve; in most records, active means well fitted curve in the direction sought with a large enough effect; inconclusive means small, poorly fitted or top-dose-only effect, or another doubt; inactive means no such curve, though single readings can be large; an effect the other way counts as inactive or inconclusive.

SMILES	NS1 inh	Tb PYK inh	Shiga toxin inh	CHX counter	SARS PLP yeast	LmPK inhibitor
Cc1ccn2cc(-c3cccc(S(=O)(=O)N4CCCCC4)c3)nc2c1	-5%	-6%	22	21*	3%	-5%
COC(=O)c1ccc(NC(=O)CN2C(=O)CSC2=O)cc1	-1%	-2%	17	15*	6%	-10%
O=C(NCc1csc(-c2ccccc2)n1)c1ccco1	-72%	3%	60*	27*	-8%	10%
Cc1ccsc1C1NC(=O)c2c(sc3c2CCCC3)N1 (configuration not stated)	-7%	-14%	+	28*	-19%	-3%
CC(C(N)=O)N1CC(c2ccccc2)CC1=O (configuration not stated)	0%	-10%	-23	1	-1%	-4%
CC(C)N(Cc1nccn1C)C(=O)c1ccc2oc(CCCc3ccccc3)nc2c1	9%	2%	-8	4	7%	-11%
O=C(Nc1ccc(NC(=O)C2CC2)nc1)c1ccccc1F	-7%	-6%	79*	24*	-7%	-8%
CCOC(=O)c1[nH]c2ccc(F)cc2c1NC(=O)c1cc(OC)c(OC)c(OC)c1	-8%	-11%	-7	4	-9%	3%
Cc1ccc(/C=C/C(=O)c2ccc(O)cc2)cc1	-53%	0%	49*	28*	-5%	-19%
O=C(Cc1ccc(Br)cc1)N1CCN(c2ccccc2O)CC1	-20%	0%	95*	36*	-5%	5%
CC[C@H](C)[C@H](NC(=O)[C@H](Cc1ccc(O)cc1)NC(=O)[C@@H]1CCCN1C(=O)[C@@H](N)CCCN=C(N)N)C(=O)N[C@@H](CC(C)C)C(=O)O	·	·	-2	-5	·	·
O=C(NN=C1CCCC1)c1ccccc1O	-26%	6%	58*	18*	7%	-2%
COc1ccccc1N1CCN(C2=NS(=O)(=O)c3ccccc32)CC1	-49%	-7%	2	12*	1%	2%
CCOc1ccccc1NC(=O)C1=C(C)Nc2ncnn2C1c1ccco1 (configuration not stated)	·	-3%	·	·	·	·
CCC(C)NS(=O)(=O)c1ccc(NC(=O)CNCc2cccs2)cc1 (configuration not stated)	·	-4%	·	·	·	·
CSc1ccc(CCNC(=O)c2ccc(CS(=O)(=O)c3ccc(Br)cc3)o2)cc1	·	0%	·	·	·	·
CNC(=O)c1cccn(Cc2cc(C(F)(F)F)cc(C(F)(F)F)c2)c1=O	·	5%	-2	4	-8%	5%
Cc1cccc(NC(=S)NNC(=O)c2ccccc2Br)c1	-9%	-16%	78*	20*	?	-5%
O=C(Nc1ccccc1Cl)c1cccs1	-6%	-14%	104*	27*	4%	-5%
O=C(NCCc1ccccc1)C1CC(c2ccccc2O)=NO1 (configuration not stated)	-13%	4%	4	1	1%	2%
c1ccc(-c2nc3c([nH]2)CCc2nonc2-3)cc1	·	1%	78*	31*	2%	-6%
CCC(C)NC(=O)c1ccc2c(c1)N=C(C)c1cc(C)ccc1S2 (configuration not stated)	·	9%	·	·	·	·
c1ccc(Oc2ncnc3oc(-c4ccccc4)cc23)cc1	-8%	3%	2	-1	0%	1%
O=c1cc(CSc2ccc([N+](=O)[O-])cc2)nc2sccn12	·	1%	68*	20	0%	0%
CCCCNC(C)(C)[P+](=O)O	·	-5%	·	·	·	·
SMILES	NS1 inh	Tb PYK inh	Shiga toxin inh	CHX counter	SARS PLP yeast	LmPK inhibitor
O=C(Nc1ccc(-c2nnco2)cc1)c1ccccc1	-5%	-2%	68*	14*	-4%	-2%
COCCNc1nc(NCCN2CCNC2=O)c2sc(-c3ccccc3)cc2n1	·	2%	·	·	·	·
O=C(Nc1sc(-c2ccccc2)cc1C(=O)O)c1ccccc1	-85%	5%	52*	35*	-7%	-2%
CCCCc1nc2cc(C(=O)N3CCN(c4nc(C)cnc4C)CC3)ccc2o1	-19%	-4%	70*	47*	-2%	-9%
Cc1ccc(NC(=O)CCc2c[nH]c3ccccc23)nc1	-20%	0%	35*	11*	-3%	1%
C/C(=N\NC(=O)c1cc2ccccc2cc1O)c1cc2ccccc2o1	9%	-1%	14	9	0%	6%
Cc1ccc(NC(=O)c2cc3ccccc3oc2=N)cc1	-1%	-8%	147*	77*	-1%	-5%
CCn1cnc2cc(NCc3nc4ccccc4n3Cc3ccccc3)ccc21	12%	-8%	50*	33*	-20%	-11%
COc1cccc(NC(=O)Nc2ccc(CC(=O)O)cc2)c1	6%	-2%	24	-1	-4%	-16%
COc1cc(SC)ccc1C(=O)NCc1ccccc1	2%	-6%	36*	26*	11%	-2%
O=C(CN1C(=O)c2cccnc2Oc2ccc(Cl)cc21)NC1CCCC1	9%	-4%	-5	2	-1%	1%
CCOc1c2ccc(C(=O)NCCc3cccs3)cc2nn1CC	-11%	4%	89*	48*	5%	1%
Cc1nnc(SCc2nc3ccccc3s2)n1N	8%	-1%	76*	44*	1%	8%
O=C(O)c1cccc(Nc2c([N+](=O)[O-])c(=O)oc3ccccc23)c1	6%	12%	125*	73*	-1%	3%
CCSc1nc(C2CC2)cc(-c2cccs2)c1C#N	-2%	-5%	10	16*	-16%	1%
CC(=O)Nc1ccc(/C(C)=N/NC(=O)c2ccc(F)cc2)cc1	-12%	5%	+	24*	3%	-3%
Cc1ccc(NC(=O)c2ccco2)nc1	·	-20%	·	·	·	·
CC12CCC(O)CC1=CCC1C2CCC2(C)C(c3ccn[nH]3)CCC12 (configuration not stated)	·	10%	·	·	·	·
CCc1ccc(C(=O)OCC(=O)N2CCCCCC2)cc1	·	1%	·	·	-1%	·
Cc1nn(C)c(C)c1NC(=S)Nc1ccc(S(=O)(=O)Nc2ncccn2)cc1	-2%	-1%	-4	-1	1%	1%
Cc1ccc(C(=O)OC(C)CN2CCN(C)CC2)cc1 (configuration not stated)	-4%	1%	48*	17*	0%	5%
O=C(NNc1ccccc1[N+](=O)[O-])Nc1ccc(F)cc1	-21%	1%	33*	13	-11%	1%
O=S(=O)(Nc1ccc(-c2cn3c(n2)SCC3)cc1)c1cc(F)ccc1F	·	-1%	·	·	·	·
